# Laboratory results from PubChem BioAssay (Tox21).
# Several values for one entry are separate records, joined by “and”; a condition that tells them apart may be missing. Equal entries are not always repeated. Records with an inconclusive call do not appear. A call without a number means that no potency is given here. Where a structure was tested more than once in an assay, its records may differ in their call. Activity calls are given as the source filed them. Unless noted, the call rests on the fitted dose curve; in most records, active means well fitted curve in the direction sought with a large enough effect in the repeat runs; inconclusive means weak or mixed curves; inactive means no such curve, though single readings can be large; an effect the other way counts as inactive or inconclusive.
# Legend:
# [1] = qHTS assay to identify small molecule antagonists of the glucocorticoid receptor (GR) signaling pathway - cell viability counter screen (AID 720693); further: nearly all actives have a fitted effect of over 55% in size
# [2] = qHTS assay for identifying genotoxic compounds that show differential cytotoxicity against isogenic chicken DT40 cell lines with known DNA damage response pathways - wild type cell line (AID 743012); further: nearly all actives have a fitted effect of over 60% in size; further: potency means the concentration at half of the fitted maximal effect
# In short: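 Parental DNA repair-proficient DT40 cells, 300 per well, were pre-incubated ~0.5 h at 37 C/5% CO2, pin-dosed with compounds in DMSO, then incubated 40 h. Viability was read as CellTiter-Glo luminescence after 30 min at room temperature.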
# [3] = qHTS assay for identifying genotoxic compounds that show differential cytotoxicity against isogenic chicken DT40 cell lines with known DNA damage response pathways - Rev3 mutant cell line (AID 743014); further: nearly all actives have a fitted effect of over 55% in size; further: potency means the concentration at half of the fitted maximal effect
# [4] = qHTS assay for identifying genotoxic compounds that show differential cytotoxicity against isogenic chicken DT40 cell lines with known DNA damage response pathways - Rad54/Ku70 mutant cell line (AID 743015); further: nearly all actives have a fitted effect of over 60% in size; further: potency means the concentration at half of the fitted maximal effect
# [5] = qHTS assay to identify small molecule antagonists of the androgen receptor (AR) signaling pathway - cell viability counter screen (AID 743033; further: nearly all actives have a fitted effect of over 45% in size)
# [6] = qHTS assay to identify small molecule antagonists of the androgen receptor (AR) signaling pathway using the MDA cell line - cell viability counter screen (AID 743041; further: nearly all actives have a fitted effect of over 45% in size)
# In short: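 R1881-driven MDA-kb2 AR-luc cells, 3,000/well, were dosed with library compounds for 16 h; cell health came from CellTiter-Fluor fluorescence in the reporter wells.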
# [7] = qHTS assay to identify small molecule antagonists of the thyroid receptor (TR) signaling pathway - cell viability counter screen (AID 743064); further: nearly all actives have a fitted effect of over 50% in size; further: potency means the concentration at half of the fitted maximal effect
# In short: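 Same-well viability check: GH3.TRE-Luc cells stimulated with 1 nM T3 alongside test compound for 23.5 h, followed by CellTiter-Fluor fluorescence.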
# [8] = qHTS assay to identify small molecule antagonists of the thyroid receptor (TR) signaling pathway (AID 743065); further: series mostly up to about 70 µM; nearly all actives have a fitted effect of over 55% in size
# In short: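 Antagonism measured as loss of luciferase signal in GH3 cells stably carrying a TRE-luciferase reporter, co-treated with compound and T3 (1 nM final) for 23.5 h at 37 C. Viability was read in the same well by CellTiter-Fluor.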
# [9] = test system: thyroid hormone receptor (rat, GH3 cells); assay: qHTS assay to identify small molecule agonists of the thyroid receptor (TR) signaling pathway (AID 743066; calls by dose curve)
# [10] = qHTS assay to identify small molecule antagonists of the estrogen receptor alpha (ER-alpha) signaling pathway - cell viability counter screen (AID 743074; calls by dose curve;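 further: HEK293 cells carrying ER-alpha-UAS-bla reporter stimulated with 17beta-estradiol; nearly all actives have a fitted effect of over 45% in size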)
# [11] = qHTS assay to identify small molecule antagonists of the estrogen receptor alpha (ER-alpha) signaling pathway using the BG1 cell line - cell viability counter screen (AID 743081);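 further: compound given together with 17beta-estradiol as the ER stimulus; series mostly up to about 70 µM; nearly all actives have a fitted effect of over 45% in size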
# Aromatase (Homo sapiens) = Aromatase (Homo sapiens) (UniProt P11511); assay: qHTS assay to identify aromatase inhibitors (AID 743083); further: series mostly up to about 70 µM; nearly all actives have a fitted effect of over 55% in size
# [12] = target: Estrogen receptor (Homo sapiens) (UniProt P03372); assay: qHTS assay to identify small molecule antagonists of the estrogen receptor alpha (ER-alpha) signaling pathway (AID 743069; active means well fitted curve in the direction sought with a large enough effect in the signal ratio in the repeat runs, not every such curve was filed as active; the % refers to the signal ratio)
# In short: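 Compound effects are measured against 17beta-estradiol stimulation in HEK293 cells with a UAS-controlled beta-lactamase reporter for ER-alpha. Exposure lasts 18 hr at 37C; LiveBLAzer B/G FRET substrate follows for 2 hr at room temperature.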
# [13] = target: Estrogen receptor (Homo sapiens) (UniProt P03372); assay: qHTS assay to identify small molecule agonists of the estrogen receptor alpha (ER-alpha) signaling pathway (AID 743075; calls by dose curve)
# [14] = target: Estrogen receptor (Homo sapiens) (UniProt P03372); assay: qHTS assay to identify small molecule agonists of the estrogen receptor alpha (ER-alpha) signaling pathway using the BG1 cell line (AID 743079); further: nearly all actives have a fitted effect of over 20% in size; further: potency means the concentration at half of the fitted maximal effect
# [15] = qHTS assay to identify small molecule antagonists of the estrogen receptor alpha (ER-alpha) signaling pathway using the BG1 cell line (AID 743080; calls by dose curve;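 further: BG1 cells stimulated with 17beta-estradiol alongside compound; series mostly up to about 70 µM; nearly all actives have a fitted effect of over 25% in size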)
# In short: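 BG1-Luc-4E2 cells (endogenous full-length ER-alpha, 4xERE luciferase) hormone-starved 5 days in charcoal-stripped FBS, plated 4,000/well for 24 h, then compound plus 17beta-estradiol for 21.5 h at 37 C; ONE-Glo luminescence read.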
# Sequence of Estrogen receptor (Homo sapiens) (P03372 whole entry, looked up): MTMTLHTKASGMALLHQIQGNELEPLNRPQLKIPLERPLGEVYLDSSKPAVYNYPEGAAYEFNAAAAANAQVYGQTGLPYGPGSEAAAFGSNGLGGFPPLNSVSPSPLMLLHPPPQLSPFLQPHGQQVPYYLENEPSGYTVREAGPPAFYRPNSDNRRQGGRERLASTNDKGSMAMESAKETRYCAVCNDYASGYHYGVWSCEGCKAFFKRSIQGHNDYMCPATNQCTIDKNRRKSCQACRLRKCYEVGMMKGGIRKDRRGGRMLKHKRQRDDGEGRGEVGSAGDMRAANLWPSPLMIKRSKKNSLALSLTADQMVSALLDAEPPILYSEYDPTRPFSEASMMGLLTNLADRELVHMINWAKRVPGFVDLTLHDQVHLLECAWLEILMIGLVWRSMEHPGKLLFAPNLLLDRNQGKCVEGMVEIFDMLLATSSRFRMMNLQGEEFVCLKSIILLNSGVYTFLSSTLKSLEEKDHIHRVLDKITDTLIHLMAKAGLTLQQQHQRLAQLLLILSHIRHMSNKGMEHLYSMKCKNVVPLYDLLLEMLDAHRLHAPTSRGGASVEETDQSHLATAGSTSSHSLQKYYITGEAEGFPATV
# Sequence of Aromatase (Homo sapiens) (P11511 whole entry, looked up): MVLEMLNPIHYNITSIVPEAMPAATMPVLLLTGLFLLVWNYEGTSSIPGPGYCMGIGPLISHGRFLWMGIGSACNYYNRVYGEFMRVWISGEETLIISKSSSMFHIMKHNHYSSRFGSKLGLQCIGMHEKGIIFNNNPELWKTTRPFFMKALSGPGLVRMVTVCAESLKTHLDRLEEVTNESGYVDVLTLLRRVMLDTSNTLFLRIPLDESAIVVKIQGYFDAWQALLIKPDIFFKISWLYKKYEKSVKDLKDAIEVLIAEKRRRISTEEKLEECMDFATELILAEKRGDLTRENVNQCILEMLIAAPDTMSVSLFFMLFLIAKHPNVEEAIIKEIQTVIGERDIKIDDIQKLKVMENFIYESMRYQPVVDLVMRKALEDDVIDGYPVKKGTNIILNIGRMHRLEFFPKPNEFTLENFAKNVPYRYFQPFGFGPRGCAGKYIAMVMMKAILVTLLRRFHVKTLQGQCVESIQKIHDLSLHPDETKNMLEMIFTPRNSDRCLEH
SMILES,outcome [1],Potency [2],Potency [3],Potency [4],outcome [5],Potency [6],Potency [7],Potency [8],outcome [9],Potency [10],Potency [11],Potency (Aromatase (Homo sapiens)),Potency [12],outcome [13],Potency [14],outcome [15]
CC1CN(c2ccccc2)NC1=O (configuration not stated),inactive,inactive,inactive,inactive,inactive,inactive,inactive,inactive,inactive,inactive,inactive,inactive,,,,
O=[N+]([O-])c1nccn1CO[C@@H](CO)[C@H](O)CO,inactive,inactive,inactive,inactive,inactive,inactive,inactive,inactive,inactive,,inactive,inactive,,,,
CN1CCN(c2c(F)cc3c(=O)c(C(=O)O)cn4c3c2SCC4)CC1,inactive,10.6 µM (active),18.8 µM (active),21.1 µM (active),inactive,inactive,inactive,,inactive,inactive,inactive,inactive,inactive,inactive,inactive,inactive
COc1ccc2nc(NC(=O)Nc3ccccc3)sc2c1,inactive,18.8 µM (active),26.6 µM (active),16.8 µM (active),inactive,inactive,inactive,,inactive,inactive,inactive,inactive,,,,
CCOc1ccc(OCC)c(Cl)c1,inactive,inactive,inactive,inactive,inactive,inactive,inactive,,inactive,inactive,inactive,inactive,inactive,inactive,inactive,inactive
O=C(O)[C@@H](O)[C@H](O)[C@H](O)[C@@H](O)C(=O)O,inactive,inactive,inactive,inactive,inactive,inactive,inactive,,inactive,inactive,inactive,inactive,,,,
Cc1ccc([N+](=O)[O-])c(N)c1,inactive,inactive,inactive,inactive,inactive,inactive,inactive,,inactive,inactive,inactive,inactive,,,,
CC1=C(O)C(=O)OC1C (configuration not stated),inactive,inactive,inactive,inactive,inactive,inactive,inactive,inactive,inactive,inactive,inactive,inactive,,,,
CCCCCCCCCC#N,inactive,inactive,inactive,inactive,inactive,inactive,inactive,,inactive,inactive,inactive,inactive,inactive,inactive,inactive,inactive
COc1nc(C)nc(NC(=O)NS(=O)(=O)c2ccccc2OCCCl)n1,inactive,inactive,inactive,inactive,inactive,inactive,inactive,,inactive,inactive,inactive,inactive,inactive,inactive,,inactive
O=C1CCC(C2CCCCC2)CC1,inactive,inactive,inactive,inactive,inactive,inactive,inactive,,inactive,,inactive,inactive,,,,
CC1=NN(c2cc(Cl)c(S(=O)(=O)O)cc2Cl)C(=O)C1N=Nc1ccc(S(=O)(=O)O)cc1 (configuration not stated),inactive,inactive,inactive,inactive,inactive,inactive,inactive,,inactive,inactive,inactive,inactive,,,,
Cc1ccc([N+](=O)[O-])cc1Cl,inactive,inactive,inactive,inactive,inactive,inactive,inactive,,inactive,inactive,inactive,inactive,,,,
CCC1(C)NC(=O)NC1=O (configuration not stated),inactive,inactive,inactive,inactive,inactive,inactive,inactive,inactive,inactive,,inactive,inactive,,,,
CCCCCCOc1ccc(N)cc1,inactive,61.1 µM (active),43.3 µM (active),54.5 µM (active),inactive,inactive,inactive,,inactive,,inactive,,,inactive,9.69 µM (active),
CC(C)C[C@H](NC(=O)OCC1c2ccccc2-c2ccccc21)C(=O)O,inactive,inactive,inactive,inactive,inactive,inactive,inactive,,inactive,inactive,inactive,inactive,,,,
C=CC(C)(O)CC/C=C(\C)CCC=C(C)C (configuration not stated),inactive,inactive,inactive and 4.33 µM (active),inactive,inactive,inactive,inactive,inactive,inactive,inactive,inactive,inactive,,,,
CC(C)=CCCC(C)CCOC=O (configuration not stated),inactive,48.6 µM (active),27.3 µM (active),27.3 µM (active),inactive,inactive,inactive,inactive,,inactive,inactive,,,,,
O=C(O)CN(CCN(CC(=O)O)CC(=O)O)CCN(CC(=O)O)CC(=O)O,inactive,18.8 µM (active),26.6 µM (active),18.8 µM (active),inactive,inactive,26.6 µM (active),,inactive,inactive,inactive,inactive,,,,
NC/C=C/C(=O)O,inactive,inactive,inactive,inactive,inactive,inactive,inactive,inactive,inactive,inactive,inactive,inactive,,,,
